Records with an inconclusive call do not appear. Active and inactive are the calls of the source. The call rests on the fitted dose curve; in most records, active means well fitted inhibition curve with a large enough effect; inconclusive means small, poorly fitted or top-dose-only effect; inactive means flat fitted curve, though single readings scatter.
Assays:
Experiment in all cases: qHTS profiling for inhibitors of Plasmodium falciparum proliferation (AID 504749); further: nearly all actives have a fitted effect of over 60% in size
AA1029 = conditions: P. falciparum in erythrocytes, SYBR Green DNA, 72 h; series mostly up to 28.7 µM
In short: (§1)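 In a 72 h erythrocytic culture (37 C, humidified, 5% CO2) at 2.5% hematocrit and 0.3% starting parasitemia, compounds were tested; SYBR Green I in detergent lysis buffer stained parasite DNA overnight.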

C2A = conditions: P. falciparum in erythrocytes, SYBR Green DNA, 72 h; series mostly up to 28.7 µM
In short: as §1

CP211 = conditions: P. falciparum in erythrocytes, SYBR Green DNA, 72 h; series mostly up to 28.7 µM
In short: as §1

CP217 = conditions: P. falciparum in erythrocytes, SYBR Green DNA, 72 h; series mostly up to 28.7 µM
In short: as §1

CP250 = conditions: P. falciparum in erythrocytes, SYBR Green DNA, 72 h; series mostly up to 12.8 µM
In short: as §1

CP252 = conditions: P. falciparum in erythrocytes, SYBR Green DNA, 72 h; series mostly up to 12.8 µM
In short: as §1

CP256 = conditions: P. falciparum in erythrocytes, SYBR Green DNA, 72 h; series mostly up to 28.7 µM
In short: as §1

CP269 = conditions: P. falciparum in erythrocytes, SYBR Green DNA, 72 h; series mostly up to 28.7 µM
In short: as §1

CP325 = conditions: P. falciparum in erythrocytes, SYBR Green DNA, 72 h; series mostly up to 28.7 µM
In short: as §1

CP329 = conditions: P. falciparum in erythrocytes, SYBR Green DNA, 72 h; series mostly up to 28.7 µM
In short: as §1

DIV14 = conditions: P. falciparum in erythrocytes, SYBR Green DNA, 72 h; series mostly up to 28.7 µM
In short: as §1

DIV17 = conditions: P. falciparum in erythrocytes, SYBR Green DNA, 72 h; series mostly up to 28.7 µM
In short: as §1

ECU = conditions: P. falciparum in erythrocytes, SYBR Green DNA, 72 h; series mostly up to 28.7 µM
In short: as §1

FAB9 = conditions: P. falciparum in erythrocytes, SYBR Green DNA, 72 h; series mostly up to 28.7 µM
In short: as §1

N140 = conditions: P. falciparum in erythrocytes, SYBR Green DNA, 72 h; series mostly up to 28.7 µM
In short: as §1

P93_24 = conditions: P. falciparum in erythrocytes, SYBR Green DNA, 72 h; series mostly up to 28.7 µM
In short: as §1

PAD = conditions: P. falciparum in erythrocytes, SYBR Green DNA, 72 h; series mostly up to 28.7 µM
In short: as §1

PC15 = conditions: P. falciparum in erythrocytes, SYBR Green DNA, 72 h; series mostly up to 28.7 µM
In short: as §1

PC26 = conditions: P. falciparum in erythrocytes, SYBR Green DNA, 72 h; series mostly up to 28.7 µM
In short: as §1

SC27B = conditions: P. falciparum in erythrocytes, SYBR Green DNA, 72 h; series mostly up to 28.7 µM
In short: as §1

Measured: Potency

CC(C)c1c(CN(C)[C@@H](C)Cc2ccccc2)n(C)n(-c2ccccc2)c1=O
inactive: all assays above

C[C@]12CC[C@H]3[C@@H](CCC4=CC(=O)CC[C@@]43C)[C@@H]1CC[C@@H]2O
inactive: all assays above

From PubChem BioAssay (NCATS)
